# “And” between values parts separate entries of the source, which are not always exact repeats. Identical values can stand only once. The whole screen tested about 350,000 compounds, of which about 990 (0.28%) were called active. About 2% were inconclusive and are not listed. Calls come from the whole dose curve; as a rule, active = well fitted inhibition curve with a large enough effect; inconclusive = small, poorly fitted or top-dose-only effect; inactive = no such curve, though single readings can be large or run the other way. The sample as a whole holds a higher share of actives than the screen did. Some structures have more than one record in an assay (separate samples or runs), and their calls can disagree.
# Molecular target: Tyrosyl-DNA phosphodiesterase 1 (Homo sapiens) (UniProt Q9NUW8)
# Sequence (Q9NUW8 whole entry, looked up): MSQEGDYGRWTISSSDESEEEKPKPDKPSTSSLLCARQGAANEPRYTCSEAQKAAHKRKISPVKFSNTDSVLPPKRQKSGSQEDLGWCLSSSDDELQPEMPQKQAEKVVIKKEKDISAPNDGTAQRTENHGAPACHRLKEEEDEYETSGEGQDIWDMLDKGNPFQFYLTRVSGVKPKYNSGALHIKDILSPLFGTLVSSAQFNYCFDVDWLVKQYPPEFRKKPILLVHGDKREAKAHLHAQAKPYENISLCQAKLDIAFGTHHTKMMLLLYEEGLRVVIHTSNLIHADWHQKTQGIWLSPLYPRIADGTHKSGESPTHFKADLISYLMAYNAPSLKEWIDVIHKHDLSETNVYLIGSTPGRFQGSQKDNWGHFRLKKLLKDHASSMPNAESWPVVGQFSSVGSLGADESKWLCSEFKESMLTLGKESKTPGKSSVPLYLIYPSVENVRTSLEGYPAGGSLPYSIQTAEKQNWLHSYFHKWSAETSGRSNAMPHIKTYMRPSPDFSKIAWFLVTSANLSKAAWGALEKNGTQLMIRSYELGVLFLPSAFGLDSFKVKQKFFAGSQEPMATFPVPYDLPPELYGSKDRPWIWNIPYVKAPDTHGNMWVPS
# Test: qHTS Assay for Inhibitors of Tyrosyl-DNA Phosphodiesterase (TDP1); note: nearly all actives have a fitted effect of over 40% in size
# Conditions: recombinant TDP1, AlphaScreen DNA substrate cleavage; series mostly up to 130 µM; activity change, negative = inhibition: at the top concentration
# From the text: NIH Molecular Libraries Probe Production Network [MLPCN]
# NIH Chemical Genomics Center [NCGC]
# Assay Provider: Yves Pommier and Christophe Marchand, National Cancer Institute
# Assay Title: qHTS Assay for Inhibitors of Tyrosyl-DNA Phosphodiesterase (TDP1); note: nearly all actives have a fitted effect of over 40% in size
# Human tyrosyl-DNA phosphodiesterase I (Tdp1) is a rational anticancer target because this enzyme is involved in the repair of DNA lesions created by the trapping of human DNA topoisomerase I (Top1) following treatment by anticancer agents such as camptothecins. Recombinant Tdp1 was expressed and purified from E. coli in the laboratory (Anthony et al, Nucleic Acids Research, 2007, Vol. 35, 4474-4484). A Tdp1 DNA substrate bearing a 5' biotin and a 3' phospho-tyrosine was obtained by custom synthesis. This oligonucleotidic DNA substrate was subsequently coupled to a fluorescein isothiocyanate (FITC) group via the free amino group present on the phospho-tyrosine. Tdp1 was screened against the NCGC small molecule library using the AlphaScreen (AS) detection method in which a streptavidin donor AS bead is bound at the 5' end and an anti-FITC AS acceptor bead is bound at the 3' end of the DNA oligonucleotidic substrate. In the presence of Tdp1, the enzyme cleaves the tyrosine-FITC group, leaving a 3' end phosphate on the DNA substrate. This cleavage reaction results in a loss of signal in AS.
# [1] 3 ul of buffer is dispensed in columns 3 & 4 as negative control (no enzyme and maximum signal),
# [2] 3 ul of enzyme (1 nM final) is dispensed in columns 1,2, 5-48,
# [3] 1 ul of substrate (15 nM final) is dispensed throughout the plate,
# [4] 1 ul of AS donor/acceptor bead mix (10 ug/ml final) is dispensed throughout the plate
# 3 ul of Tdp1 enzyme is dispensed to 1536-well Kalypsys black solid bottom plates. Compounds and controls (23 nl) are transferred via Kalypsys Pin Tool. The plates are incubated for 15 min at room temperature, and then 1 ul of substrate is added to start the reaction. After 5 min incubation at room temperature, 1 ul of AS donor/acceptor bead mix is added and the plates are further incubated for 10 min at room temperature. The detection is then performed on a PerkinElmer Envision reader.
# % is set by controls: 0 for no effect and ±100 for the full control effect; potency is the fitted concentration of half-maximal effect.
SMILES,"activity change, negative = inhibition",Potency
O=C(CNC(=O)c1ccc(Cl)cc1Cl)OC(C(=O)Nc1cc(C(F)(F)F)ccc1Cl)c1ccccc1 (centres undefined),0.0717% (inactive),–
Cc1cc(C)cc(C(=O)NC2C(=O)N3C(C(=O)O)=C(CSc4nnc(C)s4)CSC23)c1 (centres undefined),-8.05% (inactive),–
NC(=O)CSc1nnc(NC(=O)c2ccc3ccccc3c2)s1,-9.3% (inactive),–
Cc1nn(C)cc1N1C(=O)c2cccc3c(N)ccc(c23)C1=O,3.53% (inactive),–
COC(=O)c1ccccc1NC(=O)c1ccc(C#N)cc1,-0.089% (inactive),–
O=C(O)CCC(=O)N(Cc1ccccc1)Cc1ccccc1,2.81% (inactive),–
CCOC(=O)c1sc2nc(CSc3ccccc3)[nH]c(=O)c2c1C,3.49% (inactive),–
Cc1ccc(Cc2cnc(N)s2)o1,–,20 µM (active)
O=C(CSc1nc2ccc(Nc3nc(N4CCOCC4)nc(N4CCOCC4)n3)cc2s1)NCc1ccco1,7.41% (inactive),–
CC(=O)NCc1ccc(-c2csc(NC(=O)CCCc3nc4ccccc4c(=O)[nH]3)n2)cc1,2.93% (inactive),–
Cc1ccc(Cl)cc1NC(=O)C(C)n1nnc2sc(-c3ccccc3)cc2c1=O (centres undefined),2.33% (inactive),–
COc1ccc(C(=O)Nc2cccc(C(=O)OCc3cc(=O)n4c5c(sc4n3)CCCC5)c2)cc1,1.25% (inactive),–
Cn1c(COc2ccccc2C(C)(C)C)nc2ccccc21,0% (inactive),–
O=C(CCCCCNC(=O)c1ccccc1)N/N=C/c1ccccc1,0% (inactive),–
COc1cccc(-n2c(N)cc(=O)nc2SCC(=O)Nc2cc(C)on2)c1,4.83% (inactive),–
COc1ccc(C2Nc3ccc(NC(=O)COC(C)=O)cc3C(=O)N2Cc2ccccc2)cc1COc1ccc(NC(C)=O)cc1 (centres undefined),-3.82% (inactive),–
CC1(C)C(=O)Nc2ccccc2N1C(=O)COC(=O)Cn1cnc2ccccc2c1=O,3.91% [at 56.1 µM] (inactive),–
COc1ccc(C(=O)NCc2cn3ccccc3n2)cc1,4.76% (inactive),–
CN(C)c1ccc(C(CNS(=O)(=O)c2cc(F)ccc2F)N2CCOCC2)cc1 (centres undefined),8.75% (inactive),–
O=C(Nc1nnc(-c2ccc(Cl)cc2)o1)c1ccccc1Br,9.8% (inactive),–
Cc1cccc(N2CCN(S(=O)(=O)c3ccc4[nH]c(=O)c(=O)[nH]c4c3)CC2C)c1 (centres undefined),–,35.5 µM (active)
COc1ccc(CCc2nc(-c3cccs3)no2)cc1,–,89.1 µM (active)
OC[C@@H]1O[C@H](n2cnc3c(SCc4ccccc4)ncnc32)[C@H](O)[C@H]1O,3.08% (inactive),–
C=CC1=C(C(=O)O)N2C(=O)[C@@H](NC(=O)/C(=N\OCC(=O)O)c3csc(N)n3)[C@H]2SC1,–,14.1 µM (active)

SMILES,"activity change, negative = inhibition",Potency
CCCC(=O)N1CCN(c2nc3c(OC)ccc(C)c3s2)CC1,0% (inactive),–
Cc1nn(-c2ccc(N3CCCCC3)nn2)c(C)c1CCC(=O)NCc1ccc(F)cc1,0.649% (inactive),–
CN(CCOc1ccccc1)C(=O)c1cc(COc2c(F)cccc2F)on1,-0.184% (inactive),–
CC(=O)c1ccc(S(=O)(=O)N(C)CCCC(=O)N(C)Cc2ccccc2F)cc1,–,79.4 µM (active)
COc1cccc(NC(=O)c2ccc3nc(CCc4ccccc4)oc3c2)c1,4.14% (inactive),–
O=C(CCNC(=O)c1ccccc1Cl)NN=Cc1ccco1,-19.3% (inactive),–
COc1ccc(N2C(=O)CSC23C(=O)N(Cc2cccc(F)c2)c2ccccc23)cc1Cl (centres undefined),5.63% (inactive),–
N#Cc1nc(Nc2cccc(Cl)c2)nc(NC2CCCC2)n1,-2.17% (inactive),–
CC(=O)c1sc2nc(SCC(=O)N3CCCCC3)[nH]c(=O)c2c1C,-13% (inactive),–
Cc1ccc2nc(-c3ccncc3)cc(C(=O)Nc3ccc4c(c3)OCCO4)c2c1,-8.22% (inactive),–
COC(=O)c1ccccc1S(=O)(=O)Nc1ccc(OC)cc1,4.45% (inactive),–
C=CCn1c(CSc2nc3ccccc3s2)nnc1SCC(=O)NCc1ccco1,–,50.1 µM (active)
COC(=O)c1ccccc1NC(=O)c1ccc2c(=O)n3c(nc2c1)CCCCC3,5.06% (inactive),–
O=C(COC(=O)CCC(=O)c1cccs1)NCc1ccco1,–,22.4 µM (active)
Cn1cccc1/C=C1\SC(=O)N(CC(=O)Nc2ccc(F)cc2)C1=O,5.97% (inactive),–
Cc1cccc(N2CCN(C(=O)c3cccc(S(=O)(=O)N4CCc5ccccc5C4)c3)CC2C)c1 (centres undefined),0% (inactive),–
CC1CCCN(C(=O)c2cc(-c3ccco3)nc3ccccc23)C1 (centres undefined),-2.87% [at 56.1 µM] (inactive),–
Cc1ccc(-c2nnc3ccc(SCC(N)=O)nn23)cc1,3.35% (inactive),–
CC(C)c1ccc(NC(=O)c2ccc(Cn3nc(N4CCN(c5ccccc5)CC4)ccc3=O)o2)cc1,0% (inactive),–
Cc1cc(/C=C2\SC(=Nc3ccc(N4CCOCC4)cc3)N(C)C2=O)c(C)n1-c1cccnc1,5.26% (inactive),–
CN1C(=O)/C(=C/c2ccco2)SC1=Nc1cccc(C(=O)O)c1,–,25.1 µM (active)
COc1ccc(C(=O)CSc2c(C(C)C)cnc3c2c(=O)n(C)c(=O)n3C)cc1,5.41% (inactive),–
O=C(COC(=O)C12CC3CC(CC(C3)C1)C2)NCc1ccco1,–,inactive
COc1ccc(C(=O)Nc2ccc(-n3nncc3-c3ccccc3)cc2)cc1OC,10.4% (inactive),–

SMILES,"activity change, negative = inhibition",Potency
CCOC(=O)c1ccc(NC(=O)c2c(NCc3cccs3)sc3c2CCCC3)cc1,9.48% (inactive),–
Cc1ccc(-n2ncc3c(NCCCn4ccnc4)ncnc32)cc1Cl,13% (inactive),–
CCOC(=O)c1ccccc1NC(=O)CSc1nc2ccccc2c(=O)[nH]1,5.13% (inactive),–
CC1CC(C)CN(c2oc(-c3ccc(OCc4ccc(Cl)cc4)cc3)nc2C#N)C1 (centres undefined),5.48% (inactive),–
COc1ccc(-c2cn3nc(N4CCCC(C(=O)NCCCOC(C)C)C4)sc3n2)cc1 (centres undefined),6.21% (inactive),–
CCCCCC(=O)Nc1ccc(S(=O)(=O)Nc2ccc(Cl)nn2)cc1,3.43% (inactive),–
Oc1ccc(Br)cc1C1C=C(c2ccc3c(c2)OCO3)NC(c2ccc(Cl)cc2)N1 (centres undefined),2.78% (inactive),–
CN(C)Cc1cn(-c2ccccc2)nc1-c1ccccc1,0.719% (inactive),–
Cc1cc(CN(C)C(=O)c2cc(COc3ccc(C)c(C)c3)on2)n[nH]1,4.51% (inactive),–
CN(C)S(=O)(=O)c1cccc(-c2nn(-c3ccccc3)cc2/C=C2\SC(=S)N(CC(=O)O)C2=O)c1,0% (inactive),–
O=C(CCc1ccccc1)NCCc1cccs1,6.33% (inactive),–
N#CN1CCC(NS(=O)(=O)c2cccc(F)c2)C1 (centres undefined),-0.0717% (inactive),–
COc1ccc(C2Nc3ccccc3C(=O)N2Cc2ccc(CNC(=O)CO)cc2)cc1COc1ccc(NC(C)=O)cc1 (centres undefined),-19.1% (inactive),–
Cc1ccnc2nc(C(=O)OCC(=O)N(CC(C)C)CC(C)C)nn12,0.595% (inactive),–
OCCNc1ncnc2oc(-c3ccco3)c(-c3ccco3)c12,0.0157% (inactive),–
Cc1ccccc1NC(=O)CSc1nc2ccc(Nc3nc(N4CCOCC4)nc(N4CCOCC4)n3)cc2s1,2.22% (inactive),–
Cc1cccc(N2CCN(S(=O)(=O)c3ccc(-c4cc(C)no4)s3)CC2C)c1 (centres undefined),0.315% (inactive),–
CCc1nc(-c2cc(S(=O)(=O)N3CCN(c4ccc(OC)cc4)CC3)ccc2OC)no1,0% (inactive),–
COc1ccc(-c2c3c(=O)n(C)c(=O)n(C)c3c3c(C)nc4ccccc4n23)cc1,2.12% (inactive),–
Cc1ccccc1NC(=O)CN1C(=O)N/C(=C\c2cccn2-c2cccc(C(=O)O)c2)C1=O,–,1.41 µM (active)
CO/N=C(\C(=O)N[C@@H]1C(=O)N2C(C(=O)O)=C(COC(C)=O)CS[C@H]12)c1csc(N)n1 (stereo in doubt),–,inactive and 10 µM (active) and 20 µM (active)
Cc1ccc(NC(=O)CSc2nc(CSc3ccc(C)cc3)cc(=O)[nH]2)cc1,0% (inactive),–
Cc1cc(=O)oc2cc(OC(C)C(=O)NCCc3ccc(S(N)(=O)=O)cc3)ccc12 (centres undefined),3.75% (inactive),–
CCOC(=O)c1ccc(NC(=O)CC2C(=O)N(c3ccccc3)C(=O)N2Cc2cccs2)cc1 (centres undefined),8.97% (inactive),–

SMILES,"activity change, negative = inhibition",Potency
COc1cccc(C(=O)NC2CCN(C#N)CC2)c1,1.27% (inactive),–
O=C(O)CCC(=O)N(Cc1cccs1)Cc1cccs1,–,70.8 µM (active)
Cc1ccc(C)c(N2C(=O)N(Cc3c(F)cccc3Cl)c3ccccc3S2(=O)=O)c1,1.47% (inactive),–
CCCCNC(=O)Cn1c(SCc2cccc(Cl)c2)nc2ccncc21,0.301% (inactive),–
Cc1nnc(SCC(=O)Nc2ccc(S(=O)(=O)Nc3ccc(Cl)nn3)cc2)s1,–,39.8 µM (active)
COc1ccc(CCn2c3c(c(=O)[nH]c2=S)CN(C(C)C)CN3)cc1OC,1.97% (inactive),–
Cc1cc(C)c2oc(-c3cccc(NC(=O)c4cccc(F)c4)c3C)nc2c1,5.81% (inactive),–
NC(=O)C1CCN(C(=O)c2cccc(NC(=O)c3nsc4ccccc34)c2)CC1,2.7% (inactive),–
COc1cccc(C2c3c(ncn(-c4cccc(Br)c4)c3=N)Oc3ccc4ccccc4c32)c1 (centres undefined),3.6% (inactive),–
O=C(COC(=O)c1cccs1)NCc1cccs1,-0.673% (inactive),–
CN(C)C(CNC(=O)c1ccc(OCc2cn3ccccc3n2)cc1)c1ccco1 (centres undefined),–,14.1 µM (active)
Cc1cc(NC(=O)CSc2nc(=O)cc(N)n2-c2ccc(F)cc2)no1,–,100 µM (active)
O=c1nc(N/N=C/c2ccco2)cn[nH]1,–,31.6 µM (active)
Cc1ccc(Nc2nc(N)nc(CN3CCN(Cc4ccccc4)CC3)n2)cc1Cl,6.79% (inactive),–
Cc1cnc(NC(=O)CSc2nnc(C)s2)s1,4.02% (inactive),–
COc1ccc(-c2nn(-c3ccccc3)cc2/C=C2/SC(=S)N(CCCC(=O)O)C2=O)c(C)c1,–,39.8 µM (active)
Cc1csc(NC(=O)CSc2nc(=O)cc(N)n2-c2ccc(F)cc2)n1,0.637% (inactive),–
COc1ccc(OC)c(CNC(=O)CCc2nc(-c3cccs3)no2)c1,0% (inactive),–
O=C1CC(c2ccccc2)CC2=C1C(c1ccco1)n1nc(C(F)(F)F)nc1N2 (centres undefined),2.22% (inactive),–
Cc1ccc(Cn2ncc3c4sc(C)cc4n(C)c3c2=O)c(C)c1,-17.4% (inactive),–
CCCNC(=O)CN(Cc1ccccc1F)S(=O)(=O)c1ccc(C)cc1,0% (inactive),–
N#CN1CCC(NC(=O)c2ccc(F)cc2)CC1,0.796% (inactive),–
